Measured values from PubChem BioAssay.
For part of these data: Potency and affinity values are given separately. Activity calls are given as the source filed them.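 Rule for the calls, unless noted: active = fluorescence ratio normalized to control raised more than 50% in primary screen plus both repeat runs; inactive = the rest.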

Tests used:
[1] = test system: TRPC4 beta (transient receptor potential cation channel C4), mouse; assay: TRPC4 cation channel opening, retest – cell-based, Fluo4 calcium, HEK293 TRPC4beta/mu-opioid, duplicates, 10 µM, confirmation (AID 2426); settings: Fluo4 calcium fluorescence, at 10 µM; stronger effect = higher value
[2] = test system: transient receptor potential cation channel C4 beta (TRPC4), mouse; assay: TRPC4 cation channel opening, second retest – cell-based, second round, Fluo4, HEK293 TRPC4beta/mu-opioid, 1 µM, confirmation (AID 2461;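 active = primary screen active and over 50% activation in each of two duplicate runs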); settings: Fluo4 calcium fluorescence, at 1 µM; stronger effect = higher value
[3] = test system: TRPC4 (transient receptor potential cation channel C4 beta), mouse; assay: potentiation of DAMGO EC20 TRPC4 response – cell-based, second round, Fluo-4, HEK293 TRPC4beta/mu-opioid, 1 µM, confirmation (AID 2554;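 active = primary screen hit whose fluorescence ratio, in both repeats, exceeds the weak agonist control mean by 3 SD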); settings: DAMGO EC20, Fluo-4 calcium flux, at 1 µM; stronger effect = higher value
[4] = test system: TRPC4 beta (transient receptor potential cation channel C4), mouse; assay: potentiation of DAMGO EC20 TRPC4 response – cell-based, Fluo-4, HEK293 TRPC4beta/mu-opioid, confirmation (AID 2555;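 active = primary screen hit whose calcium fluorescence ratio, in both repeats, exceeds the weak agonist control mean by 3 SD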); settings: DAMGO EC20, Fluo-4 calcium flux, at 10 µM; stronger effect = higher value
[5] = target: Short transient receptor potential channel 4 (Mus musculus) (UniProt Q9QUQ5); assay: blockers of DAMGO-evoked TRPC4 calcium flux – cell-based, Fluo4, HEK293 TRPC4beta/mu-opioid, confirmation (AID 2636;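 active = calcium signal cut by more than 3 SD below the full-agonist control yet still positive, in both repeats and the earlier primary screen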); settings: at 10 µM; stronger effect = higher value
[6] = target: Short transient receptor potential channel 4 (Mus musculus) (UniProt Q9QUQ5); assay: blockers of DAMGO-evoked TRPC4 calcium flux – cell-based, second round, Fluo4, HEK293 TRPC4beta/mu-opioid, 1 µM, confirmation (AID 2637;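 active = calcium signal ratio cut to more than 3 SD under the fully stimulated control mean yet still positive, in both repeats and the primary screen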); settings: at 1 µM; stronger effect = higher value
[7] = target: Short transient receptor potential channel 4 (Mus musculus) (UniProt Q9QUQ5); assay: calcium entry via TRPC4 opening agents – cell-based, HEK293 TRPC4/mu-opioid, Fluo-4 calcium, dose response (AID 434937;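 active = primary screen activator hit with a dose response curve and TRPC4 channel activation at any tested dose; inactive = no activation, no dose response, or not a primary hit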)
[8] = target: Short transient receptor potential channel 4 (Mus musculus) (UniProt Q9QUQ5); assay: potentiation of DAMGO-evoked TRPC4 calcium signal – cell-based, HEK293 TRPC4/mu-opioid, Fluo-4 calcium, EC20 DAMGO, dose response (AID 434941;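 active = earlier screen potentiator hit that boosts the TRPC4 ion channel at some dose, with a dose response; inactive = no potentiation, no dose response, or not a prior hit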;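 note: calcium entry triggered by an EC20 dose of DAMGO at the co-expressed mu-opioid receptor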)
[9] = target: Short transient receptor potential channel 4 (Mus musculus) (UniProt Q9QUQ5); assay: block of DAMGO-driven TRPC4 calcium entry – cell-based, HEK293 TRPC4/mu-opioid, Fluo-4 calcium, dose response (AID 434942;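 active = primary screen inhibitor hit that blocks the TRPC4 channel at some tested dose, yielding a dose curve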)
[10] = target: Short transient receptor potential channel 6 (Mus musculus) (UniProt Q61143); assay: TRPC6 blockade by TRPC4 inhibitor hits – cell-based, HEK293, membrane potential dye, duplicate, selectivity assay for TRPC4 inhibitor project, confirmation (AID 434948;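 active = active in primary screen and both duplicates, each dropping signal beyond three positive-control SD with fluorescence still positive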); settings: HEK293 TRPC6, membrane potential dye fluorescence, at 10 µM, stimulated with maximal-effect acetylcholine; stronger effect = higher value
[11] = target: Short transient receptor potential channel 6 (Mus musculus) (UniProt Q61143); assay: TRPC6 opening by TRPC4 activator hits – cell-based, HEK293, membrane potential dye, duplicate, selectivity assay for TRPC4 activator project, confirmation (AID 434950;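 active = membrane potential signal rise above negative control mean plus 3 SD in both duplicates, also active in the earlier TRPC4 screen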); settings: HEK293 TRPC6, membrane potential fluorescence, at 10 µM; activation: stronger effect = higher value; outcome: activation
[12] = target: Short transient receptor potential channel 6 (Mus musculus) (UniProt Q61143); assay: positive modulators of mouse TRPC6 channel – HEK293 cells, membrane potential dye, duplicate, selectivity assay for TRPC4 potentiator project, confirmation (AID 434952;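 active = compound raising the membrane signal above positive-control mean plus 3 SD in both repeats, and a primary screen hit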); settings: HEK293 TRPC6, membrane potential dye fluorescence, at 10 µM, maximal acetylcholine added after compound; stronger effect = higher value
[13] = target: Short transient receptor potential channel 4 (Mus musculus) (UniProt Q9QUQ5); assay: calcium flux activators in TRPC4/5HT1a cells, counter-screen for TRPC4 activator project, cell-based, second counter screen, HEK293 TRPC4/5HT1a, Fluo-4 (AID 434977;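 active = calcium signal rise above buffer-control mean plus 5 SD in both duplicates, and also a hit in the primary screen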); settings: Fluo-4 calcium flux, at 10 µM; stronger effect = higher value
[14] = serotonin-gated TRPC4 signal block – cell-based, second counter screen, HEK293 TRPC4/5HT1a, Fluo-4, counter-screen for TRPC4 inhibitor project, confirmation (AID 434978;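 active = primary screen active whose calcium signal fell more than 3 SD beyond the full-serotonin control mean in both duplicate plates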;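 note: serotonin given first at submaximal then at maximal dose after compound preincubation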); settings: Fluo-4 calcium flux, at 10 µM, serotonin added to trigger calcium flux; stronger effect = higher value
[15] = test system: TRPC4 (mouse), co-expressed with 5HT1a in HEK293; assay: enhancement of serotonin-evoked TRPC4 response – cell-based, second counter screen, HEK293 TRPC4/5HT1a, Fluo-4, counter-screen for TRPC4 potentiator project, confirmation (AID 434979;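 active = signal rise over 3 SD above mean of control wells given weak agonist, in both repeats and first screen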); settings: Fluo-4 calcium flux, at 10 µM, serotonin added at its EC20 dose; stronger effect = higher value
[16] = nonspecific calcium rise without TRPC4 – cell-based, HEK293 mu-opioid receptor line, counter-screen for TRPC4 activator project, confirmation (AID 449723;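 active = hit in primary screen, with calcium signal over 5 SD above buffer well mean in both duplicates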;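 note: counter screen cells carry the mu-opioid receptor alone and lack TRPC4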); settings: HEK293 mu-opioid cells, Fluo-4 calcium fluorescence, at 10 µM; stronger effect = higher value
[17] = nonspecific potentiation of DAMGO calcium response – cell-based, HEK293 mu-opioid receptor line, counter-screen for TRPC4 allosteric potentiator project, confirmation (AID 449724;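 active = calcium signal rise more than 3 SD above the low-dose agonist control mean, in both duplicate plates and the primary screen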); settings: HEK293 mu-opioid receptor cells, Fluo-4 calcium flux, at 10 µM, compound added before EC20 DAMGO stimulus; stronger effect = higher value

Chain of Short transient receptor potential channel 4 (Mus musculus) (Q9QUQ5 whole entry, looked up): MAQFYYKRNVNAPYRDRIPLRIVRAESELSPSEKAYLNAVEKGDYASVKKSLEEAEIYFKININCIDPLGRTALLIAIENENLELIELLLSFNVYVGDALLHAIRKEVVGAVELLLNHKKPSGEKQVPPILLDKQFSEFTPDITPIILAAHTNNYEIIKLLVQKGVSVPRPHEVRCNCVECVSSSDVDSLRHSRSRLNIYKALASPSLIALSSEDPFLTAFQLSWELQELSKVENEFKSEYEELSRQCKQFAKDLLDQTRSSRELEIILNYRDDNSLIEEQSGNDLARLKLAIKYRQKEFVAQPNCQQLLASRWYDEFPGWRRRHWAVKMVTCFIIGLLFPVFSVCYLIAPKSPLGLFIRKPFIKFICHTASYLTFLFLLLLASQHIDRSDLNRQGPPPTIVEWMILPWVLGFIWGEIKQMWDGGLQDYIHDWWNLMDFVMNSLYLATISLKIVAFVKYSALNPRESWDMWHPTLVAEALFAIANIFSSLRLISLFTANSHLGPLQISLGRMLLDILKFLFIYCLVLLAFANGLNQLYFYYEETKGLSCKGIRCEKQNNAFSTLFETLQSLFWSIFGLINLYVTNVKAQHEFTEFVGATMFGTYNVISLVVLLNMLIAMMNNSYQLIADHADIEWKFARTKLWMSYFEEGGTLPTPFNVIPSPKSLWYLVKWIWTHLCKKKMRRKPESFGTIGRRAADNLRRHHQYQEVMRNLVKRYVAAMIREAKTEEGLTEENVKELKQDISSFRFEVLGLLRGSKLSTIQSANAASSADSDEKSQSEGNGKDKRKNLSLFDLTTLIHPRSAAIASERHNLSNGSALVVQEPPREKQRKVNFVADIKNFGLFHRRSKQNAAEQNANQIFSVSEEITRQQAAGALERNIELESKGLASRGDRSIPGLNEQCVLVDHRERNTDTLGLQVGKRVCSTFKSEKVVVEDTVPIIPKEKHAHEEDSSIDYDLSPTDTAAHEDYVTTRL
Chain of Short transient receptor potential channel 6 (Mus musculus) (Q61143 whole entry, looked up): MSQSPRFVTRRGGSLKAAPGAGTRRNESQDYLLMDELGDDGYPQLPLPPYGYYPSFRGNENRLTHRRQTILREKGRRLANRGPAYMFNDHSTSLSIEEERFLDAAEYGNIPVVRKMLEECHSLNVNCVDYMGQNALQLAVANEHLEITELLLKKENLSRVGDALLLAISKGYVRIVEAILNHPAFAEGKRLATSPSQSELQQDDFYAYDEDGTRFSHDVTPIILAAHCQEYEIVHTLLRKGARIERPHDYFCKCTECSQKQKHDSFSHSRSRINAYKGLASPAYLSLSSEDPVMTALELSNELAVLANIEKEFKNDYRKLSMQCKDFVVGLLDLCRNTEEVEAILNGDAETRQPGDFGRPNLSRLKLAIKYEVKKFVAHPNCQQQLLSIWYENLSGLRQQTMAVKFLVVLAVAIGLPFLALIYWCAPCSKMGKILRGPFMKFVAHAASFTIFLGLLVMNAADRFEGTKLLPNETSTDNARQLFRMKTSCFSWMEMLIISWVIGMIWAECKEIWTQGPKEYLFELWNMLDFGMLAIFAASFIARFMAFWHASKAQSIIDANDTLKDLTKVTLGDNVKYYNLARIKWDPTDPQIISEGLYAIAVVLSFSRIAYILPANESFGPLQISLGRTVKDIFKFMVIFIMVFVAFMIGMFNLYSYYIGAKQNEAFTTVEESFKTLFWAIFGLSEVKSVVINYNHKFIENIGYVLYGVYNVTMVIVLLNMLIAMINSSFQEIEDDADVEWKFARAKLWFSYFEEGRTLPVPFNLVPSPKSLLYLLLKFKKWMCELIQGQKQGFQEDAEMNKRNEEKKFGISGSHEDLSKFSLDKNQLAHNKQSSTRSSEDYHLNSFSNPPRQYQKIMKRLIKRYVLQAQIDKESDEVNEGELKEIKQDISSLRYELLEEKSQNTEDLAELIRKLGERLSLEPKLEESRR

Row | Compound | outcome [1] | outcome [2] | outcome [3] | potentiation [4] | outcome [5] | outcome [6] | outcome [7] | outcome [8] | outcome [9] | outcome [10] | outcome [11] | outcome [12] | outcome [13] | outcome [14] | potentiation [15] | outcome [16] | outcome [17] | outcome [4] | outcome [15] | potentiation [3]
1 | CC(C)Oc1ccccc1C1CC(=O)Nc2cc3c(cc21)OCCO3 (stereo not drawn) | inactive | inactive | inactive | 44% (active) | inactive | inactive | inactive | inactive | inactive | inactive | inactive | inactive | inactive | inactive | 96.2% (active) | inactive | inactive |  |  | 
2 | CCOc1cc2[nH]c(=S)n(C3CC3)c(=O)c2cc1OCC | inactive | inactive | inactive |  | inactive | inactive | inactive | inactive | inactive | inactive | inactive | inactive | inactive | inactive |  | inactive | inactive | inactive | inactive | 
3 | Cc1ccc(Cn2c(=N)c(C(=O)NC3CCCCC3)cc3c(=O)n4ccccc4nc32)cc1 | inactive | inactive | inactive | 26% (active) | inactive | inactive | inactive | inactive | inactive | inactive | inactive | inactive | inactive | inactive |  | inactive | inactive |  | inactive | 
4 | Cc1cccc(NC(=O)CNC(=O)CN2C(=O)NC3(CCCCC3C)C2=O)c1C (stereo not drawn) | inactive | inactive | inactive |  | inactive | inactive | inactive | inactive | inactive | inactive | inactive | inactive | inactive | inactive |  | inactive | inactive | inactive | inactive | 
5 | CC1=CC(=O)C(C(C)C)=C/C1=N/OS(=O)(=O)c1ccccc1 | inactive | inactive | inactive | 23% (active) | inactive | inactive | inactive | inactive | inactive | inactive | inactive | inactive | inactive | inactive | 64.1% (active) | inactive | inactive |  |  | 
6 | Cc1ccc(NC(=O)Nc2cccc([N+](=O)[O-])c2)nc1 | inactive | inactive |  |  | inactive | inactive | inactive | inactive | inactive | inactive | inactive | inactive | inactive | inactive | 24.5% (active) | inactive | inactive | inactive |  | 12% (active)
7 | CCSc1ccccc1C(=O)NCCc1ccccc1 | inactive | inactive | inactive |  | inactive | inactive | inactive | inactive | inactive | inactive | inactive | inactive | inactive | inactive |  | inactive | inactive | inactive | inactive | 
8 | Cc1nn(-c2ccccc2)c2nc(-c3ccccc3)cc(C(=O)N3CCOCC3)c12 | inactive | inactive | inactive | 15% (active) | inactive | inactive | inactive | inactive | inactive | inactive | inactive | inactive | inactive | inactive | 34.4% (active) | inactive | inactive |  |  | 
9 | CCN(CC)CCN(Cc1cc2cc3c(cc2[nH]c1=O)OCCO3)C(=O)NC1CCCCC1 | inactive | inactive | inactive |  | inactive | inactive | inactive | inactive | inactive | inactive | inactive | inactive | inactive | inactive |  | inactive | inactive | inactive | inactive | 
